# Bioassay records from PubChem BioAssay.
# Cruzain noTriton: inhibitors of Trypanosoma cruzi cruzain without detergent | P25779 | purified cruzain, Z-FR-AMC fluorescence, no detergent | Potency, µM, for inactives: max response, negative = inhibition, most hits filed as inhibitors | hit rate 2.3% among 200,000 | AID 1476;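 note: plate controls were enzyme without inhibitor for no effect and buffer without enzyme for full effect; nearly all actives have a fitted effect of over 40% in size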
# Target sequence (P25779 123-467 limits assumed): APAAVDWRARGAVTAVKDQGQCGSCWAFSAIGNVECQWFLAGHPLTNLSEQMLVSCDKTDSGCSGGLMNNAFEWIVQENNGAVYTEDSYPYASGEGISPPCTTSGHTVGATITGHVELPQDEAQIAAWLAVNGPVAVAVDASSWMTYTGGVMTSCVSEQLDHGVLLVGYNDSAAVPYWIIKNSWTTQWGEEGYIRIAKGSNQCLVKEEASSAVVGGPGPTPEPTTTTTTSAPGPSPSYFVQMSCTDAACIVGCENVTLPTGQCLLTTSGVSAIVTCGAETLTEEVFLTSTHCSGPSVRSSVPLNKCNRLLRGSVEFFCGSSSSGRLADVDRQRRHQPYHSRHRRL
#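 Purified cruzain at 1.5 nM, pre-incubated 15 min with compound at room temperature in 100 mM sodium acetate pH 5.5, 5 mM DTT, 0.00005% Triton X-100. Reaction started with 2 uM Z-FR-AMC; AMC fluorescence increase over 60 s gives rate.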
# Cruzain inh Det: cruzain (T. cruzi) inhibition with detergent; purified cruzain, Z-FR-AMC fluorescence, 0.01% Triton; Potency, µM, for inactives: max response, negative = inhibition, actives largely listed as inhibitors; hit rate 0.43% among 200,000; AID 1478;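 note: plate controls were neutral wells for no effect and buffer without enzyme for full effect; nearly all actives have a fitted effect of over 40% in size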
#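 Compounds were screened in titration against cruzain (1.5 nM) with 0.01% Triton X-100 to counter colloidal aggregation. Activity was the AMC fluorescence increase over 60 s after adding 2 uM Z-FR-AMC at pH 5.5.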
# * = called active by the depositor; ? = inconclusive; ! = a repeat was not active. Only some compounds are listed: those with a hit (about 2.5% of all), similar ones and a draw of the others. Calls come from the whole dose curve; as a rule, active = well fitted curve in the direction sought with a large enough effect; inconclusive = small, poorly fitted or top-dose-only effect, or another doubt; inactive = no such curve, though single readings can be large; an effect the other way counts as inactive or inconclusive. Potency is the fitted concentration of half-maximal effect.
SMILES,Cruzain noTriton,Cruzain inh Det
O=C(Nc1nonc1-c1ccc(Br)cc1)c1ccco1,-10%,-4%
Cc1ccc(OCCn2cc(/C=C3\C(=O)NN(c4ccccc4)C3=O)c3ccccc32)cc1,10µM*,-7%
C[N+]1([C@H](CO)Cc2c[nH]c3ccccc23)Cc2ccccc2C1,-1%,1%
COc1ccc(/C=C/c2nc(-c3ccccc3O)n(-c3ccccc3)n2)cc1,-13%,-6%
Oc1c(I)cc(Cl)c2cccnc12,13µM*!,2%
Cc1ccc(Nc2c(-c3cccnc3)nc3ccc(Cl)cn23)cc1,7%,-2%
Cc1ccc(C(=O)Cn2nnc3c(sc4nc5c(c(-c6ccccc6)c43)CCC5)c2=O)cc1,20µM*,-3%
Cc1cc(C(=O)N/N=C/c2cccc([N+](=O)[O-])c2)c(C)n1-c1ccccc1,-25%,-5%
O=C(CCn1c(=O)c2cccn2c2ccc(F)cc21)NCc1ccccc1F,4%,-1%
CCNc1ncc2nc(C)c(=O)n(C[C@H]3CCCO3)c2n1,?,20µM*
CCOc1ccc(OCC)c(NS(=O)(=O)c2ccc(-c3coc(C)n3)cc2)c1,?,-7%
CCN(CC)c1ccc(/C=c2/sc3nnc(-c4ccccc4C)n3c2=O)cc1,?,-6%
O=C(Nc1ccc(OC(F)F)c(Cl)c1)Nc1ccc2c(c1)OCO2,?,6%
Cc1ccc(-c2csc(N(CC3CCCO3)C(=O)c3ccco3)n2)cc1 (centres undefined),11%,-7%
Cc1cccc(Oc2coc3cc(OC(=O)c4cc5ccccc5oc4=O)ccc3c2=O)c1,5µM*,4%
CCn1ccc2cc(S(=O)(=O)N3CCCN(C(=O)NCC(=O)OC)CC3)ccc21,-10%,-1%
O=C(Nc1nc(-c2ccc3c(c2)OCO3)cs1)C1COc2ccccc2O1 (centres undefined),?,-8%
Nc1ccc(C2=Nc3cccc4cccc(c34)N2)cc1,3.2µM*,-20%
COc1ccc(CNC(=O)CCc2cn(Cc3cc(C)ccc3C)c3ccccc23)cc1OC,?,-6%
O=C(COC(=O)c1cc(-c2cccs2)nc2ccccc12)NCc1ccco1,3%,25µM*
Cc1ccc(S(=O)(=O)Oc2ccc(N=Nc3ccc(-c4ccc(N=Nc5c(O)ccc6cc(S(=O)(=O)O)cc(S(=O)(=O)O)c56)c(C)c4)cc3C)cc2)cc1,?,13µM*
Cc1cc2nn(-c3cccc4ccccc34)nc2cc1N,16µM*,-3%
O=C(CCCN1C(=O)/C(=C/c2ccccc2Cl)SC1=S)Nc1ccccn1,?,-7%
CCOC(=O)c1[nH]c2ccc(Cl)cc2c1NC(=O)c1nonc1C,10µM*,-2%
COc1ccc(S(=O)(=O)NCCC(C)C)cc1OC,5%,2%
SMILES,Cruzain noTriton,Cruzain inh Det
CC(=O)c1ccc(NC(=O)CSc2cn(CC(=O)N(C(C)C)C(C)C)c3ccccc23)cc1,8%,-5%
Cc1ccc(NS(=O)(=O)c2cccc(C(=O)N/N=C/c3c(C)nn(-c4ccccc4)c3N3CCCC3)c2)c(C)c1,32µM*,-2%
O=C1C2CC=CCC2C(=O)N1c1nc2n(n1)C(c1ccccc1)CC(c1ccccc1)N2 (centres undefined),?,-3%
O=C(Nc1ccc2c(c1)OCO2)Nc1ccc(Cl)cc1Cl,25µM*,6%
COc1ccc(-n2c(=O)c(-c3cccs3)nc3cnc(Nc4ccccc4)nc32)cc1,5%,-1%
CCOc1cc(C(=O)NCCc2csc(-c3ccc(C)cc3)n2)cc(OCC)c1OCC,-5%,-4%
Cc1ccc(CN(Cc2ccco2)C(=O)c2ccc(OCC(C)C)cc2)cc1,?,-11%
CCOc1ccccc1NC(=O)c1c2c(nc3ccccc13)C(=O)N(C1CCCCC1)C2,?,-8%
O=C(O)CCC(=O)Nc1ccc(N2CCCCCC2)cc1,-5%,3%
CCCn1c2ccccc2c2nnc(SC(CC)C(=O)Nc3cc(C)on3)nc21 (centres undefined),-21%,-14%
CC(C)(C)c1ccc(C(=O)OC/C(O)=C(\C#N)c2nc3ccccc3s2)cc1,25µM*,-4%
CCc1cccc2c(-c3ccc(F)cc3)nc(SCC(=O)Nc3ccccc3)nc12,-6%,2%
Cc1ccc(C(=O)c2sc(Nc3ccc(F)cc3)c(C#N)c2N)cc1,?,-9%
CCC(CC)C(=O)Nc1cccc(-c2nc3cccnc3s2)c1,-14%,-5%
Cc1cccc(N2CCN(c3nc4ccc(C(=O)c5ccccc5)cc4n4cnnc34)CC2C)c1 (centres undefined),-13%,-1%
COC(=O)c1ccc2c(=O)[nH]c(CN3c4ccccc4CC3C)nc2c1 (centres undefined),?,-2%
COc1ccc(C2=C(CN(C)C)C(c3ccccc3)c3ccccc3O2)cc1 (centres undefined),6%,0%
Cc1cc(C)cc(N2C(=O)CS(=O)(=O)C23C(=O)N(Cc2ccc(F)cc2)c2ccc(C)cc23)c1 (centres undefined),?,-5%
CN1CCN(c2ncc3nc(-c4cc(F)cc(F)c4)c(=O)n(C4CC4)c3n2)CC1,?,-12%
O=C(NCc1nc2ccccc2[nH]1)c1cc2ccccc2oc1=O,7.9µM*,14µM*
COc1ccccc1C(=O)NC(=S)NNC(=O)c1sc2ccccc2c1Cl,2.5µM*,9%
Cc1ccc(Cl)cc1-n1nnc(-c2nsc(NC(=O)c3ccccc3Cl)n2)c1C,3.2µM*,-5%
CCOc1ccc(OCC)c(NC(=O)Cn2nc(CC)n3c(cc4sccc43)c2=O)c1,6%,1%
O=C(Oc1ccc(N(Cc2cccs2)C2=NS(=O)(=O)c3ccccc32)cc1)c1ccco1,-29%,-9%
CCCCS(=O)(=O)CC(O)CSc1nc(-c2ccc(C)cc2)cc(-c2ccccc2)c1C#N (centres undefined),-23%,-2%
SMILES,Cruzain noTriton,Cruzain inh Det
CC1Cc2ccccc2N1c1ncnc2c1nnn2Cc1ccccc1Cl (centres undefined),25µM*,-21%
Cc1ccc(C)c(CN2C(=O)C3CCCN3c3ccc(C#N)cc32)c1 (centres undefined),16µM*,-5%
COc1cc(/C=C(\C#N)c2nc3ccc(C)cc3[nH]2)ccc1OC(C)C,4%,-1%
COc1ccc(S(=O)(=O)NCCc2sc(-c3cccnc3)nc2C)cc1,-10%,-5%
COc1cc(C2c3c(-c4cc(C)ccc4O)n[nH]c3C(=O)N2CCCO)ccc1OCCC(C)C (centres undefined),?,-19%
COc1ccc2c(c1)c1c(c(=O)n(-c3ccccc3)c(=O)n1CC(=O)Nc1ccc(C)c(C)c1)n2C,-2%,1%
Cc1ccc(-c2cc(C(=O)Nc3ccc4c(c3)OCCO4)c3ccccc3n2)cc1,10µM*,-1%
CCOC(=O)c1noc2ncn(CC(=O)Nc3ccc(C)c(F)c3)c(=O)c12,8%,0%
CCCCc1nn2c(C)c(-c3ccc(OCC)cc3)nc2s1,9%,-1%
Cc1ccc(NC(=S)N(Cc2cccs2)Cc2cc3cccc(C)c3[nH]c2=O)cc1,16µM*,-3%
Cc1ccc(S(=O)(=O)Cc2nc(-c3ccc(C(=O)NCc4ccccc4)cc3)oc2C)cc1,-2%,0%
Cc1c(C(=O)NC(=S)Nc2ccc(NC(=O)c3cccs3)cc2)oc2ccccc12,13µM*,-2%
CCN(C#N)c1nc(NC(C)C)nc(NC(C)C)n1,7%,0%
